HPGD block: inhibitors of human 15-hydroxyprostaglandin dehydrogenase (HPGD). purified HPGD, NADH fluorescence kinetic, PGE2 substrate. Potency, µM, inactives show at the highest dose activity change, negative = inhibition, usual class: inhibitors. 150,000 tested, 4.3% active. AID 894; also: potency is read from the fitted curve at half-maximal effect
Target sequence (P15428 whole entry, looked up): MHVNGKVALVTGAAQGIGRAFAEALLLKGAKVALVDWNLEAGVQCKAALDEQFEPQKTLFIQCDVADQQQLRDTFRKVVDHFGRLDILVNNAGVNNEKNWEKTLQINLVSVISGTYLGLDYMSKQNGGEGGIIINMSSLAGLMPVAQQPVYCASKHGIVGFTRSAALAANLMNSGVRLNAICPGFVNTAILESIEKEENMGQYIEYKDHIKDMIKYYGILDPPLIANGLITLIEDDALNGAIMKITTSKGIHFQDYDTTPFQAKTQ
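NADH formation kinetics: reaction with 30 uM PGE2 and 1 mM NAD+ (final), 20 nM enzyme, Tris-HCl pH 8 with Tween 20, after 15 min compound preincubation at room temperature. Fluorescence change, last versus first of five reads.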
KinaseGlo FLuc: blocks Kinase-Glo luciferase, a counter-screen artifact | AID 1379 | Q27757 | 200,000 tested, 0.28% active | Potency, µM (titrated, usually from 38.3 µM), inactives show top-dose activity change, negative = inhibition, most hits filed as inhibitors | Kinase-Glo luciferase, ATP luminescence, 8 min; active = well fitted inhibition curve with a large enough effect; inconclusive = small, poorly fitted or top-dose-only effect; also: potency is read from the fitted curve at half-maximal effect; nearly all actives have a fitted effect of over 60% in size
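Inhibition of Kinase-Glo luciferase light generation was assessed at 10 uM ATP in pH 7.2 imidazole buffer, with luminescence measured after eight minutes at ambient temperature.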
IMPase inh: IMPase inhibition in cells; P97697; inhibition (IP1 accumulation), % at 46.1 µM; 120,000 tested, under 10 active; AID 901; CHO-M1 cells, IP1 accumulation, HTRF TR-FRET ratio; active = well fitted curve in the direction sought with a large enough effect in the signal ratio, not every such curve was filed as active; inconclusive = small, poorly fitted or top-dose-only effect, or a change in a side signal; inactive = no such curve, though single readings can be large or run the other way; the % refers to the signal ratio;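 also: cells stimulated with carbachol in lithium chloride buffer; plate controls were DMSO basal wells for no effect and reference inhibitor wells for full effect; higher means more IMPase inhibition seen as more IP1 and lower FRET ratio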
Target sequence (P97697 whole entry, looked up): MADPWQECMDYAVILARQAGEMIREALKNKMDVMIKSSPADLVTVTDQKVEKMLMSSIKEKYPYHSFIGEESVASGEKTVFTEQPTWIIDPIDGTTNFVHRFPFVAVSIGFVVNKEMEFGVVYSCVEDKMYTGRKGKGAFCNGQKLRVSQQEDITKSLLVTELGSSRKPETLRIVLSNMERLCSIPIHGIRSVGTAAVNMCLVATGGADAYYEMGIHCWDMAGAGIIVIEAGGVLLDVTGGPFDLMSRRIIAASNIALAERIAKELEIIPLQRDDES
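Seeded CHO-M1 cells were dosed with compound at up to 46 uM, stimulated with carbachol for 30 min, then lysed in IP-One detection reagents. Higher IP1 lowers the TR-FRET signal.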
ALDH1A1 block: blocks purified human ALDH1A1 activity; Purified ALDH1A1, NADH fluorescence, propionaldehyde substrate; Potency, µM (titrated, usually from 75.3 µM), without a hit: at the top dose activity, negative = inhibition, most hits filed as inhibitors; 220,000 tested, 7.3% active;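 also: potency is read from the fitted curve at half-maximal effect; plate controls were no enzyme wells and a reference inhibitor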
PNC inhibitor: blocks assembly of the perinucleolar compartment. PC3M PTB-GFP, PNC prevalence imaging, 16 h; hits give low values. activity change (PNC), negative = inhibition, % at 10 µM. 140,000 tested, 3.1% active. AID 2417;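 active = readout at or below -70, meaning at least 70% loss of cells showing the perinucleolar compartment, a nuclear body marking cancer cells; inconclusive = readout between -30 and a set limit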;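 also: plate controls were DMSO wells for no effect and camptothecin positive control wells for full effect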
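Compounds are pinned in duplicate onto adhered PC3M cells stably expressing GFP-tagged PTB and incubated 16 h at 37 C. Cells are then fixed, nuclei stained with Hoechst, and PNC-positive cells counted.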
Lamin A splicing: changes lamin A minigene splicing in HeLa cells; AID 1487; Potency, µM (top dose mostly 46.1 µM), for the others: top-dose ratio change, negative = inhibition, most hits filed as inhibitors; HeLa LMNA splicing GFP/RFP minigene ratio, 48 h; 200,000 tested, 0.01% active; active = well fitted inhibition curve with a large enough effect in the signal ratio, with a control signal flat, not every such curve was filed as active; inconclusive = small, poorly fitted or top-dose-only effect, or effect the other way, or a change in a side signal; the % refers to the signal ratio; also: potency is read from the fitted curve at half-maximal effect
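S3 HeLa cells stably expressing lamin A-EGFP splicing minigene plus DsRed2, 600 cells/well, 48 h compound exposure at 37C. Laser-scanning cytometry; analysed as GFP (500-530 nm)/RFP (575-640 nm) total intensity ratio; 0.5% DMSO vehicle.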
Active calls of the source: *; ? = inconclusive; . = not tested or not shown; [ ] = remark or other dose. Compounds with a hit are over-represented: about 10% of the library has one in this group of screens. Unless noted, calls follow the shape of the dose curve; as a rule, active = well fitted inhibition curve with a large enough effect (not every such curve was filed as active); inconclusive = small, poorly fitted or top-dose-only effect, or another doubt; inactive = no such curve, though single readings can be large or run the other way. Unless noted, % is scaled to controls: 0 for no effect and ±100 for the full control effect.

SMILES	HPGD block	KinaseGlo FLuc	IMPase inh	ALDH1A1 block	PNC inhibitor	Lamin A splicing
COc1cccc(/C=N/NC(=S)Nc2cccnc2)c1	.	1%	.	5%	.	.
O=C(NCc1ccco1)c1ccc(C(=O)NCc2ccco2)s1	-12%	-4%	?	2%	?	-9%
Nc1ccc(C(=O)N2CCCC2)cc1	28µM*	-1%	3	-6%	?	0%
CC1(C)Cc2c(sc3nn[nH]c(=O)c23)CO1	?	-3%	-7	?	-85*	3%
COc1cccc(-c2nc(SCc3cc(=O)c4ccc(C)c(C)c4[nH]3)n[nH]2)c1	.	.	.	.	.	1%[46 µM]
COc1cccc(C(c2c(C)[nH]n(-c3ccccc3)c2=O)c2c(C)[nH]n(-c3ccccc3)c2=O)c1O	-9%	-3%	7	-1%	-26	0%
N=c1c2c(-c3ccccc3)c(-c3ccccc3)n(Cc3ccco3)c2ncn1Cc1ccco1	-2%	-5%	22	-1%	19	?
CSc1nnc(-c2ccc(Cl)cc2Cl)o1	-20%	-1%	3	8%	-2	-8%
Cc1cc2cc(C(c3nnnn3CC3CCCO3)N3CCCc4ccccc43)c(=O)[nH]c2cc1C (stereo not given)	?	-9%	-1	2.5µM*	?	-6%
O=C1COc2ccc(C(=O)/C=C/c3ccccc3)cc2N1	-23%	1%	.	?	-6	?
CNC(=O)COc1ccc(NC(=O)CCn2nc(-c3ccc(C)cc3)c3ccccc3c2=O)cc1	.	.	12	.	.	.
O=C(CCn1cnc2ccccc2c1=O)NCc1ccccc1	.	.	.	.	.	14%[46 µM]
CCOC(=O)c1ccc(NC(=O)CC2SCCNC2=O)cc1 (stereo not given)	-4%	-3%	12	13µM*	?	?
O=C(NCc1ccccc1)C1CCC1	20µM*	-3%	.	20%	?	7%
COCCNC(=O)CSc1nc(-c2ccc(C)cc2)nc2c1c(=O)n(C)c(=O)n2C	.	.	.	.	.	1%[46 µM]
COc1ccc(N=C2S/C(=C\c3ccc(C)o3)C(=O)N2CC(C)C)cc1	-26%	3%	3	8.9µM*	14	2%
CCC1(C)NC(=O)N(/N=C/c2cc(OC)c(O)c(OC)c2)C1=O (stereo not given)	.	1%	.	10µM*	.	.
CCn1nc(C(=O)Nc2nc3ccccc3[nH]2)c2ccccc2c1=O	-10%	0%	.	-10%	-89*	?
CCOC(=O)c1noc2ncnc(N3CCN(c4cccc(C(F)(F)F)c4)CC3)c12	.	.	.	.	.	-13%[46 µM]
O=C(C1=NN[C@@H]2C(=O)N(c3cccc(F)c3)C(=O)[C@H]12)c1cnccn1	.	.	.	6.3µM*	.	.
Cn1c(SCc2ccc(Br)cc2)nnc1-c1cccs1	-4%	-5%	5	2%	0	19%
COc1cc(NC(=O)CSc2nc3nc(C)c(Cc4ccc(C)cc4)c(C)n3n2)cc(OC)c1	.	.	.	.	.	11%[46 µM]
Cc1cc(C)cc(NC(=O)NCCn2nnc3cc(S(=O)(=O)N(C)C)ccc32)c1	.	.	.	.	.	-2%[46 µM]
COC(=O)c1[nH]nc2c1C(=O)N(C1CCCCC1)C2=O	-24%	-2%	-15	?	?	?
COc1ccc(CCNC(=O)C2CCN(C(=O)c3cccs3)CC2)cc1	.	11%	.	0.4µM*	.	?
SMILES	HPGD block	KinaseGlo FLuc	IMPase inh	ALDH1A1 block	PNC inhibitor	Lamin A splicing
CC1CCN(S(=O)(=O)c2cnc(Cl)c(Br)c2)CC1	-15%	2%	.	0.13µM*	57	13%
CCOC(=O)C(CSCC(=O)c1ccc(Br)cc1)NC(=O)OC(C)(C)C (stereo not given)	-18%	18%	14	?	4	3%
Cc1ccccc1OCCNC(=S)Nc1ccccc1	-22%	-6%	0	8%	51	-4%
CCc1cc2c(N3CCCCC3)ncnc2s1	-27%	-3%	1	20µM*	34	?
Clc1ccc2nc(Nc3ccccc3Cl)nc(-c3ccccc3)c2c1	.	.	0	.	.	.
Cc1ccc(Cn2nc(C)c(/C=N/NC(=O)c3cccnc3)c2C)cc1	.	-1%	.	-2%	.	.

Assay outcomes as filed in PubChem.
